Experimental findings from PubChem BioAssay (NCI) are described below.

A short description of assay [1]: NCI Yeast Anticancer Drug Screen. Data for the rad50 strain (AID 155).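 Note: 0% = growth of vehicle-only cultures of the same strain.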 To be noted: S. cerevisiae rad50 strain growth inhibition; at 50.0 µM; active compounds read high. A digest of the protocol: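 Inhibition values express reduced yeast growth in compound-treated cultures relative to vehicle-treated controls.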
Assay [2] can be described thus: NCI Yeast Anticancer Drug Screen. Data for the mec2-1 strain (AID 157). To be noted: S. cerevisiae mec2-1 strain, at 50.0 µM, active compounds read high. A digest of the protocol: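 Vehicle-treated cultures served as reference for growth inhibition of compound-exposed mec2-1 yeast.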
Assay [3] can be described thus: NCI Yeast Anticancer Drug Screen. Data for the sgs1 mgt1 strain (AID 161).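 Note: 0% = growth of cultures given vehicle only.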 The conditions noted are these: S. cerevisiae sgs1 mgt1 strain, at 50.0 µM, active compounds read high. A digest of the protocol: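 Read-out: growth inhibition vs vehicle controls. Cells: mutant yeast strain deficient in DNA damage repair.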
A short description of assay [4]: NCI Yeast Anticancer Drug Screen. Data for the cln2 rad14 strain (AID 165).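 Note: 0% = growth equal to vehicle treated cultures.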 The conditions noted are these: S. cerevisiae cln2 rad14 strain, at 50.0 µM, active compounds read high. A digest of the protocol: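 Each compound was tested on cln2 rad14 yeast. Inhibition of growth was calculated against vehicle-exposed controls.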
Assay [5] can be described thus: NCI Yeast Anticancer Drug Screen. Data for the bub3 strain (AID 167). The conditions noted are these: S. cerevisiae bub3 mutant strain, at 50.0 µM, active compounds read high. The essentials: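 Steps: expose the mutant yeast strain to compound; grow alongside vehicle-treated cultures; measure growth; express inhibition against the vehicle cultures.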
The nature of assay [6]: NCI Yeast Anticancer Drug Screen. Data for the mlh1 rad18 strain (AID 175). To be noted: S. cerevisiae mlh1 rad18 strain growth inhibition; at 50.0 µM; active compounds read high. A digest of the protocol:
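Vehicle-treated cultures served as the reference for growth inhibition in a yeast strain carrying DNA damage repair alterations exposed to each compound.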

About 79,000 compounds went through this panel and 15% of them were active in at least one assay; those are over-represented in the sample as a whole. A number with no mark means an inactive call. Active and inactive are the calls of the source. Cut-off read from the data, not from the text of the source: active = growth inhibition above about 70%; inactive = the rest.

Consider `O=[N+]([O-])c1cc(S(=O)(=O)F)cc(Cl)c1O`, for which the growth inhibition is -10.2% in assay [1]; 1.6% in assay [2]; 2.25% in assay [3]; -3.7% in assay [4]; -2.75% in assay [5]; 8.45% in assay [6].

Regarding `O=CC1(c2ccccc2)CCNCC1`, the growth inhibition is -0.95% in assay [1]; 3.85% in assay [2]; 15.5% in assay [3]; 6.35% in assay [4]; 0.85% in assay [5]; 8.85% in assay [6].

For the molecule `O=C1C=CC2(C=C1)CCN=c1c(O)c3c(c(O)c12)=NC=N3`, the growth inhibition in assay [1] is 15.5%; in assay [2], 7.55%; in assay [3] it was 8.5%; in assay [4], 29.2%; in assay [5] it was 11.9%; in assay [6] it was -4.5%.

As for `CCC[CH2][Sn]1([CH2]CCC)[O]CC2(CCCCC2)C[O]1`, the growth inhibition is 99.6% (active) in assay [1]; 99.8% (active) in assay [2]; 99.2% (active) in assay [3]; 99.5% (active) in assay [4]; 99.7% (active) in assay [5]; 99.6% (active) in assay [6].

For `C[C@]12CC[C@@H](OC(=O)N(CCCl)N=O)C[C@@H]1CC[C@@H]1[C@@H]2CC[C@]2(C)C(=O)CC[C@@H]12`, the growth inhibition in assay [1] is 1.55%; in assay [2], -3.4%; in assay [3] it was 26.5%; in assay [4] it was -0.75%; in assay [5] it was 13.2%; in assay [6], 59.9%.

In the case of `CCOC(=O)P(=O)(OCC)OCC`, the growth inhibition in assay [1] is 6.9%; in assay [2] it was -37.2%; in assay [3], -11%; in assay [4] it was -1.2%; in assay [5] it was 4.95%; in assay [6] it was -1.1%.

For `O=N[O-].O=N[O-].[NH2-].[NH2-].[NH2-].[NH2-].[Ni]`, the growth inhibition in assay [1] was 0.55%; in assay [2], 7%; in assay [3], 19.6%; in assay [4] it was -48.7%; in assay [5], -14.8%; in assay [6] it was 13.3%.

Regarding `CCOP(=O)(OCC)Oc1c(Cl)c(Cl)c(O)c(Cl)c1Cl`, the growth inhibition in assay [1] is -23.1%; in assay [2] it was -15.7%; in assay [3], 4.2%; in assay [4], -17.6%; in assay [5] it was 6.4%; in assay [6] it was -8.5%.

As for `CCCCOP(=O)(OCCCC)Oc1ccc2ccccc2c1`, the growth inhibition in assay [1] is 93.1% (active); in assay [2], 93.2% (active); in assay [3] it was 95.4% (active); in assay [4], 92.8% (active); in assay [5] it was 95.1% (active); in assay [6], 95.4% (active).

`OC1[C@@H]2[C@@H](O)CCCN2C[C@@H](O)[C@H]1O` (stereo partly specified): the growth inhibition in assay [1] is -53.2%; in assay [2] it was -93%; in assay [3], -31.9%; in assay [4] it was -20.6%; in assay [5], 1.05%; in assay [6] it was -28.1%.

In the case of `NC(Cc1ccc(O)c(F)c1)C(=O)O` (stereo unspecified), the growth inhibition in assay [1] is -37.1%; in assay [2], -40.4%; in assay [3], -41.2%; in assay [4] it was -2.75%; in assay [5] it was -51.9%; in assay [6], -14.3%.

Consider `CC(=O)C(I)C(C)=O.[Cr]`, for which the growth inhibition is 2.45% in assay [1]; -18.9% in assay [2]; 8.6% in assay [3]; 16.4% in assay [4]; 14.4% in assay [5]; 5.4% in assay [6].

Consider `C1CCN2CC34CC(CC5CCCN(C6CCCC3N6)C54)C2C1` (stereo unspecified), for which the growth inhibition was -19.5% in assay [1]; -43.1% in assay [2]; -22.1% in assay [3]; 10.7% in assay [4]; -36.3% in assay [5]; -99.8% in assay [6].

In the case of `c1ccc(N2CCNCC2)cc1`, the growth inhibition is -11.3% in assay [1]; 4.45% in assay [2]; -27.2% in assay [3]; -28.6% in assay [4]; -0.8% in assay [5]; -1.5% in assay [6].

For the molecule `Nc1cc(Cl)ccc1Cl`, the growth inhibition in assay [1] was 1.1%; in assay [2], -11.3%; in assay [3], -19.2%; in assay [4] it was -24.9%; in assay [5], 1.15%; in assay [6] it was -11.8%.

Regarding `O=[N+]([O-])c1ccc2sc3ccccc3c2c1`, the growth inhibition is 63.1% in assay [1]; 12.2% in assay [2]; 26.3% in assay [3]; 44% in assay [4]; -3.35% in assay [5]; 58.8% in assay [6].

On to `CCCC[S][Sn-]([CH2]CCC)([CH2]CCC)[CH2]CCC`, for which the growth inhibition in assay [1] is 98.7% (active); in assay [2] it was 98.7% (active); in assay [3], 99.2% (active); in assay [4], 98.5% (active); in assay [5] it was 99% (active); in assay [6] it was 99% (active).

Take `O=P1(N2CCCCC2)OCC2(CO1)COP(=O)(N1CCCCC1)OC2` (stereo unspecified): the growth inhibition in assay [1] is -7.15%; in assay [2], -0.6%; in assay [3] it was 0.1%; in assay [4], -7.55%; in assay [5], -1.65%; in assay [6], 3.2%.

Turning to `CC(C)C1(Cc2ccccc2)C(=O)NC(=S)NC1=O`, the growth inhibition in assay [1] was -2.05%; in assay [2], -0.8%; in assay [3], 9.3%; in assay [4], -2.85%; in assay [5] it was -14.2%; in assay [6], -2.7%.

As to `CCCOP1(=O)C=C(O)C(Cl)=C(C)C1` (stereo unspecified), the growth inhibition was -32.5% in assay [1]; -15.4% in assay [2]; -42.8% in assay [3]; -12.8% in assay [4]; -19.4% in assay [5]; -46.8% in assay [6].

On to `CC(=O)[O-].CC(=O)[O-].[Mn+2].c1ccc(/C(=N\Nc2ccccn2)c2ccccn2)cc1`, for which the growth inhibition in assay [1] was 87.8% (active); in assay [2], 91.5% (active); in assay [3], 90.5% (active); in assay [4], 84.2% (active); in assay [5], 89.2% (active); in assay [6] it was 89.4% (active).
